Test results: PubChem BioAssay AID1259341 (Broad Institute, 2017)

What follows are compounds tested against Caspase recruitment domain-containing protein 9 (Homo sapiens) + E3 ubiquitin-protein ligase TRIM62 (Homo sapiens) (UniProt Q9H257+Q9BVG3) (assay: disruptors of CARD9-TRIM62 binding, primary screen, cell lysate, HEK293FT lysates, Luminex bead ELISA (AID 1259341;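 further: PE anti-Flag signal of Flag-CARD9 captured by myc-TRIM62 beads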)). Conditions: PE fluorescence, active compounds read low, concentration not given here;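 active means activity change under -35% in any replicate well, with more than 20 beads read in that well; inactive means the rest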.
Caspase recruitment domain-containing protein 9 (Homo sapiens) + E3 ubiquitin-protein ligase TRIM62 (Homo sapiens), sequence (Q9BVG3 whole entry, looked up, the tested form may be a part): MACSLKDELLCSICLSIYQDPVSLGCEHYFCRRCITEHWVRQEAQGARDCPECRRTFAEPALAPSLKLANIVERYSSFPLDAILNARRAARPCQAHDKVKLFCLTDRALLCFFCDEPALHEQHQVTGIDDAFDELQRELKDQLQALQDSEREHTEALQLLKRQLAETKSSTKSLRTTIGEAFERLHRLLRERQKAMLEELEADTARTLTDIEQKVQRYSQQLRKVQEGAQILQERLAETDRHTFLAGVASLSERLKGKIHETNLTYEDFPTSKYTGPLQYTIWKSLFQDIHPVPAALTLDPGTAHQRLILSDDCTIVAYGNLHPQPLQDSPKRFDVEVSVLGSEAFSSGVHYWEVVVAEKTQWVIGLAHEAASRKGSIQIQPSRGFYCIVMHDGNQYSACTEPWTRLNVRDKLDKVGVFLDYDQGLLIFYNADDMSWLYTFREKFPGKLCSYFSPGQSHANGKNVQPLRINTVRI
Caspase recruitment domain-containing protein 9 (Homo sapiens) + E3 ubiquitin-protein ligase TRIM62 (Homo sapiens), sequence (Q9H257 whole entry, looked up, the tested form may be a part): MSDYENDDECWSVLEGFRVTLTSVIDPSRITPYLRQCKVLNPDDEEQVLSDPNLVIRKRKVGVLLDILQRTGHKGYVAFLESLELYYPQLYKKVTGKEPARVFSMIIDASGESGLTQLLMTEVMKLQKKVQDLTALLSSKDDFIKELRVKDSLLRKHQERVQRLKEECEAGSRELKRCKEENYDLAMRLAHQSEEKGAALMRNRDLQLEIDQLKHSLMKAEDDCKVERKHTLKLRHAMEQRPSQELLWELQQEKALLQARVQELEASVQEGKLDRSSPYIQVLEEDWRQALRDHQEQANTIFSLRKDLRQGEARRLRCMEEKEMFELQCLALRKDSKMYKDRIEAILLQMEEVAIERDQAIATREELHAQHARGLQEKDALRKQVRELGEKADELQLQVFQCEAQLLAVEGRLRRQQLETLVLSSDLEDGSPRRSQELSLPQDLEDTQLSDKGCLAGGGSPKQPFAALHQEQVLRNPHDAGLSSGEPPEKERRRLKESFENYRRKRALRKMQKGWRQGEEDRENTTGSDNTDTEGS

Activity change, negative = inhibition, inactive:
O=C(Cn1c(=O)cc(C(=O)N2CCc3ccccc3C2)c2ccccc21)NCc1ccc2c(c1)OCO2 -5.84%
Cc1cc(C(=O)Nc2nc3c(s2)CCc2ccccc2-3)no1 3.92%
O=C(O)Cc1c[nH]c2cccc(O)c12 0.751%
CCN(CCNC(=O)C1CCN(S(=O)(=O)c2c(C)noc2C)CC1)c1ccccc1 -0.84%
O=C(NCCc1ccco1)c1ccc(OCc2cn3ccccc3n2)cc1 0.111%
CCC1c2ccc(C)n2CCN1C(=O)Nc1ccccc1C(=O)OC (stereo unspecified) 22.8%
Cc1noc(C)c1S(=O)(=O)Nc1ccc2c(c1)C(=O)N([C@H](C)CO)C[C@H](C)[C@@H](CN(C)CC1CCCCC1)OCCCC[C@H](C)O2 7.9%
O=C(COC(=O)c1ccc(F)cc1F)Nc1ncccn1 -18.2%
CC(CCc1ccco1)N(C)S(=O)(=O)c1ccc2[nH]c(=O)ccc2c1 (stereo unspecified) 3.38%
CC(=O)Nc1ccc(Nc2nc(-c3nnc(-c4cccc(C)c4)o3)nc3ccccc23)cc1 -1.95%
N#Cc1c(NC(=O)CSc2nc3ccccc3o2)sc2c1CCC2 2.26%
O=C(O)C(c1ccccc1)C(c1ccccc1)c1ccccc1 (stereo unspecified) 6.86%
COc1ccc(NC(=O)c2nc(Nc3ccccc3)c3ccccc3n2)cc1 4.26%
O=C(NCc1ccco1)[C@@H]1CSC2c3ccccc3C(=O)N21 (stereo partly specified) -0.672%
O=S(=O)(Nc1nc2ccc(S(=O)(=O)N3CCCCC3)cc2s1)c1ccccc1 -0.733%
CN1C(=O)C(c2ccccc2[N+](=O)[O-])C(=O)c2ccccc21 (stereo unspecified) 3.98%
O=C1c2ccccc2-c2nc3ccccc3nc21 -4.55%
O=C(Nc1ccc2oc(-c3ccncc3)nc2c1)c1ccc2c(c1)OCCO2 -1.89%
O=C(Cc1ccc(S(=O)(=O)N2CCOCC2)s1)Nc1nc2c(s1)CCCC2 -0.777%
N#Cc1c(-c2ccco2)cc(-c2cccnc2)nc1N 0.372%
N#CCSc1nc2c(c(=O)n1Cc1ccco1)C1(CCCC1)Cc1ccccc1-2 -5.29%
Cc1nn2c(c1-c1ccccc1)NC(c1ccco1)=CC2c1ccco1 (stereo unspecified) 21.4%
CN(C)c1ccc(CN2C[C@H]3CC[C@@H]2CN(C(=O)c2ccncc2)C3)cn1 1.51%
O=C(O)C1Oc2cc3ccccc3cc2O1 -13.6%
Cc1ccc(C)n1Nc1nc(O)cs1 1.72%
COc1ccc(F)c(CN2C[C@H]3CC[C@@H]2CN(Cc2cscn2)C3)c1 -3.76%
Clc1ccc2nc(CN3CCCCCC3)cn2c1 5.28%
CCc1ccc(Nc2nc(C(=O)NCc3ccc(N(C)C)cc3)nc3ccccc23)cc1 -21%
O=C(CCc1nc(-c2ccccc2)no1)NCC1CNCCOC1 (stereo unspecified) 18.6%
O=C(Nc1nc(-c2ccco2)c(-c2ccco2)s1)c1ccco1 -9.14%
COc1ccc(-c2nc(SCC(=O)N3CCN(c4ccccc4OC)CC3)n[nH]2)cc1 23.5%
CC(=O)Nc1ccc2nc3c(=O)n(C)c(=O)n(C)c3nc2c1 3.76%
Cc1ccc(Nc2nc(C(=O)Nc3ccc(Cl)cc3)nc3ccccc23)cc1 -19.6%
Cc1ncnc(N2CCC(c3nccn3Cc3cccnc3)CC2)c1C -10.5%
O=[N+]([O-])c1ccc2cc[nH]c2c1 7.88%
N#CNc1nc(O)cc(=O)[nH]1 -9.24%
